In ChEMBL document CHEMBL1961873, “Compounds: GSK PKIS; Assays: Nanosyn kinase panel” (2012):

Columns and labels:
[1] = molecular target: T1, Muscle, skeletal receptor tyrosine-protein kinase (Homo sapiens) (UniProt O15146); details: at 1 µM;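 also: reported value is the mean percent inhibition of MuSK kinase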
T1 sequence (whole entry): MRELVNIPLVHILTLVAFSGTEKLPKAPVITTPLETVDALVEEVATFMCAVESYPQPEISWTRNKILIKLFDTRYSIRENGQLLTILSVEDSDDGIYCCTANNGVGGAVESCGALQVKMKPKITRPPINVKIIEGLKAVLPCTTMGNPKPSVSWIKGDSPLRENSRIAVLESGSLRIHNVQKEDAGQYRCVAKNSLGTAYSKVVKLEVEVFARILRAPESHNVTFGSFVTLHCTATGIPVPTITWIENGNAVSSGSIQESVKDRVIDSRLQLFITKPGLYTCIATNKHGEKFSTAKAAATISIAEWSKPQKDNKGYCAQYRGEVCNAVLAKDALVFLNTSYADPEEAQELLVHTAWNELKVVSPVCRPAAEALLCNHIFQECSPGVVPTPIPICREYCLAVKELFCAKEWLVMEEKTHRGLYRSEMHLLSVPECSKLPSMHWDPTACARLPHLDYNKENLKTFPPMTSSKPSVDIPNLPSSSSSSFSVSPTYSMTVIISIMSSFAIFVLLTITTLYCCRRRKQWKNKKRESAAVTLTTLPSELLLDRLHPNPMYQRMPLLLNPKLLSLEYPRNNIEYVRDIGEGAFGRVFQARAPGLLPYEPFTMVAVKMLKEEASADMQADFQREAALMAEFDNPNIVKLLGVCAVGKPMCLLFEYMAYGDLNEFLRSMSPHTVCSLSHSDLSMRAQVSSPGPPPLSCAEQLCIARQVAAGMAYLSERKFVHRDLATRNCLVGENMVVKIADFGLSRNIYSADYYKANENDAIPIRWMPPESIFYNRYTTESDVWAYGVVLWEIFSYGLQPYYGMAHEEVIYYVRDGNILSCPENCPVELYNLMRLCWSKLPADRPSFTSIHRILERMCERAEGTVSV

[2] = molecular target: Platelet-derived growth factor receptor alpha (Homo sapiens) (UniProt P16234); details: at 0.1 µM
Platelet-derived growth factor receptor alpha (Homo sapiens), sequence (P16234 whole entry): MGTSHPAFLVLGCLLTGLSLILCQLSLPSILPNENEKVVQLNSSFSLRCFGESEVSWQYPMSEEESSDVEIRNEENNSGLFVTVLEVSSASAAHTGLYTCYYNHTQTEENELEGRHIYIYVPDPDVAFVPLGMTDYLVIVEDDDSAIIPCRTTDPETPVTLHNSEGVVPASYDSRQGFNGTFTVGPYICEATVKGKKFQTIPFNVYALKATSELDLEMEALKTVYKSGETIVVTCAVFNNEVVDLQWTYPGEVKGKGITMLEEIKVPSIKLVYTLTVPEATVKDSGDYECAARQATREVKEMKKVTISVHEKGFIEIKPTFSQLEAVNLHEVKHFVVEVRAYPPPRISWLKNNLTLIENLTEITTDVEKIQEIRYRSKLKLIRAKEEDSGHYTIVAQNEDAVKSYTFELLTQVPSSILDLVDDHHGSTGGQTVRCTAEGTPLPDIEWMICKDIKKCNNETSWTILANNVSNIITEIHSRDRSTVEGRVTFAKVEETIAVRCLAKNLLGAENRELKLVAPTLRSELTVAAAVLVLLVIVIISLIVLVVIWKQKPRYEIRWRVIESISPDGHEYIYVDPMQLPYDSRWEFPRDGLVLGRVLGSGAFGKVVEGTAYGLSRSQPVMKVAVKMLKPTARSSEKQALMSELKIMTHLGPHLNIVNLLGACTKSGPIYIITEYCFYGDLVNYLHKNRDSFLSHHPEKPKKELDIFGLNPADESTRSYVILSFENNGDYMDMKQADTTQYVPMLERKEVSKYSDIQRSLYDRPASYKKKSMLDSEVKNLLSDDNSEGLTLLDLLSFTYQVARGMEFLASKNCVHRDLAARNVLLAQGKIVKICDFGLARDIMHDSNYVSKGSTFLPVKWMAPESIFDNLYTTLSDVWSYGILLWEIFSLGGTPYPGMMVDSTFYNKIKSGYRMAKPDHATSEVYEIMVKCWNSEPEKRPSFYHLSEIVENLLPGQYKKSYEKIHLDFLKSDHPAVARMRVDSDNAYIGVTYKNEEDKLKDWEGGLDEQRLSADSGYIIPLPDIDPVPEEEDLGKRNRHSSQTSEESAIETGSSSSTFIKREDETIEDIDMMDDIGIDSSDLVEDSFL

[3] = molecular target: Platelet-derived growth factor receptor alpha (Homo sapiens) (UniProt P16234); details: at 1 µM
[4] = system: Platelet-derived growth factor receptor alpha (Homo sapiens), P16234 [D842V]; details: at 0.1 µM
Platelet-derived growth factor receptor alpha (Homo sapiens), P16234 [D842V], sequence (P16234 whole entry D842V): as the sequence (P16234 whole entry) above, with D842V counted along it

[5] = system: Platelet-derived growth factor receptor alpha (Homo sapiens), P16234 [D842V]; details: at 1 µM
[6] = system: Platelet-derived growth factor receptor alpha (Homo sapiens), P16234 [T674I]; details: at 0.1 µM
Platelet-derived growth factor receptor alpha (Homo sapiens), P16234 [T674I], sequence (P16234 whole entry T674I): as the sequence (P16234 whole entry) above, with T674I counted along it

[7] = system: Platelet-derived growth factor receptor alpha (Homo sapiens), P16234 [T674I]; details: at 1 µM
[8] = system: Platelet-derived growth factor receptor alpha (Homo sapiens), P16234 [V561D]; details: at 0.1 µM
Platelet-derived growth factor receptor alpha (Homo sapiens), P16234 [V561D], sequence (P16234 whole entry V561D): as the sequence (P16234 whole entry) above, with V561D counted along it

[9] = system: Platelet-derived growth factor receptor alpha (Homo sapiens), P16234 [V561D]; details: at 1 µM
[10] = molecular target: Platelet-derived growth factor receptor beta (Homo sapiens) (UniProt P09619); details: at 0.1 µM;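 also: reported value is the mean percent inhibition of the kinase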
Platelet-derived growth factor receptor beta (Homo sapiens), sequence (P09619 whole entry): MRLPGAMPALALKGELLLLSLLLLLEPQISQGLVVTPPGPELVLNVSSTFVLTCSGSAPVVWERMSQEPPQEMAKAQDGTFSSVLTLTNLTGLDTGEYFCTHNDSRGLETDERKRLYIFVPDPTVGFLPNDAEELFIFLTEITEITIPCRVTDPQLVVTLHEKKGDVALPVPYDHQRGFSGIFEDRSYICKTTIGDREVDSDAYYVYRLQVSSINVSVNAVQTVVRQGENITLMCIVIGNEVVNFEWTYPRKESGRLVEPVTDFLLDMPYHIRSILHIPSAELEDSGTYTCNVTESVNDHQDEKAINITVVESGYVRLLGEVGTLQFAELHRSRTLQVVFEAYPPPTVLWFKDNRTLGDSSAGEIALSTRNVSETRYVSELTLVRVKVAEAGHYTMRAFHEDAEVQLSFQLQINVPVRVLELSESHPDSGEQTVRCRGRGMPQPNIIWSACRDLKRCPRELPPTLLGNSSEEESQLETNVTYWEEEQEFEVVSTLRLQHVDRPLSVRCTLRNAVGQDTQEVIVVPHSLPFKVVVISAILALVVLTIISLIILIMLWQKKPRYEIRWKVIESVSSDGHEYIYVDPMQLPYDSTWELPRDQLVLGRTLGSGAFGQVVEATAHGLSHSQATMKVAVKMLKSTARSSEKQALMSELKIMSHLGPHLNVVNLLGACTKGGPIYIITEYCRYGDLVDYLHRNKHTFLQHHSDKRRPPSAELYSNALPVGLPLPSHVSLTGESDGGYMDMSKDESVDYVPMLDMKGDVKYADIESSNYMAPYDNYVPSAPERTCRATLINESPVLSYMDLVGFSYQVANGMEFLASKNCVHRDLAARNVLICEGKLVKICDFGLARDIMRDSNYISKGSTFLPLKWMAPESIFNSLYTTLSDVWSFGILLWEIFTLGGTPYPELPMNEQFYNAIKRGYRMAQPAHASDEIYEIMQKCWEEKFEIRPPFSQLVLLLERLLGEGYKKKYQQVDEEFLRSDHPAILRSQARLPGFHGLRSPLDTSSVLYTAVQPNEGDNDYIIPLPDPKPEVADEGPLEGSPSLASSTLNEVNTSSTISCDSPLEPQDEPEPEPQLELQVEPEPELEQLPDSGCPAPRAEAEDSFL

Row | SMILES | inhibition [1] [%] | inhibition [2] [%] | inhibition [3] [%] | inhibition [4] [%] | inhibition [5] [%] | inhibition [6] [%] | inhibition [7] [%] | inhibition [8] [%] | inhibition [9] [%] | inhibition [10] [%]
1 | N#Cc1c(NC(=O)CN2CCOCC2)sc2c1CCCC2 | 5.38 | 6.84 | 10.4 | 3.81 | 4.78 | 6.89 | 9.82 | 4.95 | 3.92 | 2.42
2 | c1cc(-c2cnn3nc(N4CCOCC4)ccc23)nc(NC2CC2)n1 | 9.05 | 31.9 | 76.8 | 21.2 | 75.8 | 2.78 | 17.5 | 18.1 | 72.4 | 12.5
3 | CNC(=O)c1cc(-c2ccc(F)cc2)cc(-c2ccc(S(=O)(=O)N3CCCC3)cc2)c1N | 0.83 | 3.69 | 7.98 | 2.05 | 1.76 | 2.94 | 2.93 | 3.32 | 2.29 | 3.45
4 | COc1ccc2c(-c3ccnc(Nc4cccc(OC(F)(F)F)c4)n3)cnn2n1 | 11.5 | 9.71 | 30.5 | -0.9 | 13.4 | 7.01 | 9.76 | 5.14 | 19.4 | 4.02
5 | CCc1nn2ncccc2c1-c1ccnc(NC2CC2)n1 | 3.55 | 4.59 | 8.05 | 1.28 | 5.3 | 4.48 | 5.6 | 3.69 | 5.92 | 4.03
6 | CS(=O)(=O)CCNCc1ccc(-c2ccc3ncnc(Nc4ccc(OCc5ccccc5)c(C(F)(F)F)c4)c3c2)o1 | -0.25 | 6.22 | 7.17 | 2.98 | 2.15 | 3.58 | 5.04 | 3.38 | 1.15 | 1.55
7 | [O-][S+]1CCN(Cc2ccc(-c3ccc4ncnc(Nc5ccc(OCc6cccc(F)c6)c(Cl)c5)c4c3)o2)CC1 | 2.81 | 7.43 | 13.2 | 4.45 | 6.91 | 4 | 6.97 | 3.95 | 8.29 | 4.69
8 | COc1cc2c(cc1Nc1nc(Nc3ccsc3C(N)=O)c3cc[nH]c3n1)N(C(=O)CN(C)C)CCC2(C)C | 62.4 | 21.6 | 63.2 | 5.04 | 20.5 | 8.69 | 16.9 | 13.1 | 46.1 | 15.1
9 | Clc1ccc(-c2nn3ncccc3c2-c2ccnc(Nc3ccccc3)n2)cc1 | 1.46 | 6.5 | 31.3 | 6.95 | 18.8 | 3.65 | 8.75 | 12.4 | 42 | 6.84
10 | COc1cccc(-c2c[nH]c3c(N/N=C/c4ccncc4)ncnc23)c1 | 48.8 | 64 | 82.8 | 72.2 | 94.4 | 21.8 | 82.2 | 59.7 | 93 | 55
11 | FC(F)(F)c1cccc(-c2nn3ncccc3c2-c2ccnc(Nc3ccc4c(c3)OCCO4)n2)c1 | 2.21 | 5.63 | 15.1 | 3.38 | 5.8 | 2.79 | 3.91 | 1.96 | 15.8 | 6.05
12 | CCn1c(-c2nonc2N)nc2cnc(Oc3cccc(NC(=O)c4ccc(N(C)C)cc4)c3)cc21 | 2.13 | 4.44 | 6.4 | 1.28 | 1.65 | 2.82 | 4.91 | 1.85 | 6.18 | 3.88
13 | COc1cc(Nc2nccc(Nc3ccc4c(C)n[nH]c4c3)n2)cc(OC)c1OC | 72.5 | 76 | 91.6 | 50 | 90.2 | 11.4 | 59 | 71.4 | 96.5 | 74.4
14 | COc1ccc(-c2cc(-c3c[nH]nc3-c3ccccn3)ccn2)cc1 | 4.1 | 13.7 | 42.1 | 14.9 | 58.7 | 7.15 | 9.53 | 11.1 | 40.6 | 7.26
15 | COc1ccc(-c2cc3c(N)ncnc3o2)cc1 | 2.3 | -1.4 | 16.5 | 2.85 | 9.77 | 1.44 | 4.01 | 3.4 | 19.1 | 1.93
16 | CCn1c(-c2nonc2N)nc2c(C#CC(C)(C)O)ncc(OC3CCNCC3)c21 | 5.05 | 4.05 | 19.5 | 5.06 | 33.8 | 4.95 | 28.3 | 2.59 | 17 | 5.33
17 | COc1ccc(-c2oc3ncnc(N)c3c2-c2ccc(NC(=O)Nc3cc(C(F)(F)F)ccc3F)cc2)cc1 | 101 | 38.6 | 88.9 | 6.4 | 54.4 | 18 | 72.1 | 26.6 | 86.2 | 20.2

Row | SMILES | inhibition [1] [%] | inhibition [2] [%] | inhibition [3] [%] | inhibition [4] [%] | inhibition [5] [%] | inhibition [6] [%] | inhibition [7] [%] | inhibition [8] [%] | inhibition [9] [%] | inhibition [10] [%]
18 | CCn1c(-c2nonc2N)nc2ccccc21 | 4.12 | 6.47 | 8.29 | 2.53 | 2.64 | 2.43 | 3.19 | 1.19 | 1.67 | 2.55
19 | COc1cc2ncn(-c3cc(OCc4ccccc4C(F)(F)F)c(C(=O)N(C)C)s3)c2cc1OC | 2.19 | 11 | 39.9 | 4.06 | 23.9 | 2.17 | 1.13 | 5.15 | 26.5 | 6.2
20 | c1ccc(COc2ccc(Nc3ncnc4ccc(-c5ccco5)cc34)cc2)cc1 | 1.01 | 3.81 | 6.96 | 2.63 | 3.21 | 2.49 | 3.6 | 2.39 | 2.43 | -0.23
21 | CCN1CCC(CC(=O)Nc2n[nH]c3nnc(-c4cccc(F)c4F)cc23)CC1 | -2.42 | 5.32 | 10.4 | 4.75 | 2.84 | 3.48 | 4.83 | 2.85 | 3.83 | -0.56
22 | CCn1c(-c2nonc2N)nc2c(C#CC(C)(C)O)nc(OC[C@H](N)c3ccccc3)cc21 | 5.52 | 4.66 | 43.8 | 12.2 | 61.6 | 9.88 | 47 | 4.88 | 42.3 | 13
23 | CC(C)COC(=O)c1ccc2c(c1)/C(=C/Nc1ccc(S(N)(=O)=O)cc1)C(=O)N2 | 51.3 | 53.2 | 84.3 | 60.7 | 93.1 | 4.41 | 38.9 | 44.7 | 88.4 | 66.3
24 | NS(=O)(=O)c1ccc(N/N=C2\C(=O)Nc3ccc4ncccc4c32)cc1 | 49.5 | 58.9 | 82.2 | 63.4 | 92.3 | 16.7 | 73.6 | 54.5 | 92.4 | 63.2
25 | CN1CCC(n2cnc(-c3ccc(F)cc3)c2-c2ccnc(N)n2)CC1 | 3.89 | 6.86 | 25.6 | 3.56 | 17.9 | 4.48 | 5.18 | 4.45 | 16.9 | 4.26
26 | Fc1cccc(COc2ccc(Nc3ncnc4sc(-c5ccco5)cc34)cc2Cl)c1 | 3.44 | 13.5 | 19.9 | 3 | 2.87 | 6.38 | 15.5 | 6.49 | 4.1 | 7.85
27 | COC(=O)Nc1nc2ccc(Oc3ccc(NC(=O)Nc4cccc(Cl)c4)cc3)cc2[nH]1 | 33.2 | 62.2 | 76.9 | 2.44 | 8.07 | 76.6 | 85.5 | 74.6 | 92.6 | 12.2
28 | CC(C)(CO)CNC(=O)c1ccc2c(c1)/C(=N/Nc1ccc(S(N)(=O)=O)cc1)C(=O)N2 | 21.6 | 18.7 | 62.5 | 23.2 | 77.3 | -0.15 | 6.93 | 15.7 | 65.4 | 38.7
29 | CNC(=O)c1cccc(C#Cc2cncnc2Nc2ccc(OCc3cccc(F)c3)c(Cl)c2)c1 | -1.15 | 5.17 | 17.4 | -0.74 | 2.9 | 1.03 | 2.59 | 0.66 | 4.6 | 4.41
30 | COc1ccc2[nH]c3c4[nH]c5ccc(OC)cc5c4c4c(c3c2c1)C(=O)NC4=O | 11.8 | 81.1 | 83.5 | 94.8 | 96.3 | 65.7 | 94.3 | 93.8 | 96.8 | 78.2
31 | N#Cc1c(NC(=O)c2ccc(F)cc2)sc2c1CCCC2 | 2.55 | 5.56 | 7.32 | 1.23 | 1 | 3.5 | 3.1 | 0.92 | 3.17 | 1.37
32 | O=C(O[C@H]1CN[C@H](C#Cc2cc3ncnc(Nc4ccc(Cc5ccccc5)cc4)c3s2)C1)N1CCOCC1 | -2.65 | -1.51 | 7.66 | -1 | 2.55 | 1.75 | 3.96 | -0.15 | 1.53 | 2.34
33 | CCN(CC)S(=O)(=O)c1ccc(OC)c(Nc2ncc(-c3ccccc3)o2)c1 | 6.08 | 12.7 | 50.7 | 5.3 | 23.2 | 8.47 | 8.95 | 10.1 | 39.2 | 19.2
34 | CNC(=O)c1cncc(/C=C/c2ccccc2Cl)c1 | 8.03 | 7.6 | 19.1 | -1.08 | 4.93 | 2.9 | 2.13 | 4.99 | 23.1 | 7.75
